Source: PubChem BioAssay (National Center for Advancing Translational Sciences (NCATS))
Shown are actives, neighbours in structure and some others; about 21% of the full set was active somewhere.
CHX counter: affects cycloheximide protein synthesis inhibition readout, counter-screen; max response, %; AID 2314; cell reporter, cycloheximide protein synthesis inhibition counterscreen; hit rate 12% among 300,000; in the data active means max response mostly above about 13%, no sharp cut-off; inactive means mostly below about 14%; further: read at 38.3 µM for the half of the compounds with a filed dose
Shiga inhibitor: Shiga toxin inhibition | Vero cells, Shiga toxin protein synthesis inhibition reporter | inhibition, % at 38.7 µM | hit rate 9.2% among 290,000; in the data active means inhibition mostly above about 28%, no sharp cut-off; inactive means mostly below about 43%
HCMV antiviral: human cytomegalovirus inhibition | HFF cells, HCMV-luciferase reporter, 72 h; stronger effect = lower value | activity change, negative = inhibition, % at 57.5 µM | hit rate 4.5% among 410,000 | AID 1259415; in the data active means activity change below about -60%; inconclusive means no clear call, values can overlap the other calls; inactive means above about -39%
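Compounds were evaluated in HFFs infected with an HCMV luciferase reporter virus (MOI 1 PFU/cell). Luciferase in lysates collected 72 h post infection served as the replication measure.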
Pf growth 48h: inhibits P. falciparum growth in the first generation, 48 h; hit rate 5.9% among 310,000; AID 504832; Potency, µM (doses to about 28.7 µM), actives largely listed as inhibitors; P. falciparum luciferase growth in erythrocytes, 48 h
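Luciferase-expressing P. falciparum in infected erythrocytes (2% hematocrit, 0.1% parasitemia final) in RPMI 1640/0.5% Albumax were exposed to compound for 48 hours at 37 C, 5% CO2; growth read as luminescence.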
Pf growth 96h: P. falciparum growth inhibition at 96 hours; AID 504834; Potency, µM (top dose mostly 28.7 µM), actives largely listed as inhibitors; hit rate 6.9% among 320,000; P. falciparum luciferase reporter growth, 96 h
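96 h incubation, 37 C, 5% CO2, of luciferase-reporter P. falciparum-infected RBCs (2% hematocrit, 0.05% parasitemia final) with test compounds; endpoint luminescence.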
HCV inh: inhibitors of hepatitis C virus infection | AID 651820 | Potency, µM (highest dose often 41.8 µM), usual class: inhibitors | hit rate 3.4% among 340,000 | Huh7.5.1 HCVcc-Cre infection, luciferase reporter, 44 h
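Cells (1,000/well) were plated 4 h before compound, then infected with HCVcc-Cre virus (~0.5 moi). After 44 h further culture, infection was read as luciferase luminescence following a 15 min substrate incubation at room temperature.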
Hits are given with their value. Unless noted, the call rests on the fitted dose curve; in most records, active means well fitted inhibition curve with a large enough effect; inconclusive means small, poorly fitted or top-dose-only effect, or another doubt; inactive means no such curve, though single readings can be large or run the other way.

CCC1CCCCN1C(=O)COC(=O)c1cccs1 (stereo unspecified) was read as HCMV antiviral inconclusive and HCV inh inactive.
`COc1cccc(C2c3c(-c4ccccc4O)n[nH]c3C(=O)N2Cc2ccco2)c1` (stereo unspecified) gave CHX counter inactive, Shiga inhibitor inactive, HCMV antiviral inactive, Pf growth 48h inconclusive, Pf growth 96h inactive and HCV inh inactive.
Cc1ccc(NC(=O)N(Cc2cccnc2)Cc2ccco2)cc1C was read as CHX counter inactive, Shiga inhibitor inactive, HCMV antiviral inactive, Pf growth 48h inconclusive, Pf growth 96h inconclusive and HCV inh inactive.
Oc1ccc(N=Nc2n[nH]c(-c3ccccc3)n2)cc1 was read as CHX counter 32, Shiga inhibitor 89, HCMV antiviral inactive, Pf growth 48h inactive, Pf growth 96h inconclusive and HCV inh inactive.
For CCc1cccc(NC(=O)Cn2c(=O)n(Cc3ccccc3)c(=O)c3c2c2cc(OC)ccc2n3C)c1 the results were HCMV antiviral inactive.
Screening Cc1ccc2c(c1)-c1c(cnn1CC(=O)N1CCN(c3cccc(C(F)(F)F)c3)CC1)CO2 returned HCMV antiviral inactive.
`C/C(=N\S(=O)(=O)c1ccc(C)cc1)N1CCCCC1` gave CHX counter inactive, Shiga inhibitor inactive, HCMV antiviral inactive, Pf growth 48h inactive, Pf growth 96h 12µM and HCV inh inactive.
For CCn1nc(C)c(/C=N\NC(=O)c2ccc3c(c2)OCO3)c1C the results were CHX counter 39, Shiga inhibitor 83, HCMV antiviral inactive, Pf growth 48h inactive and HCV inh inconclusive.
`O=C(COC(=O)c1ccc(Cl)nc1)Nc1cc(S(=O)(=O)N2CCOCC2)ccc1Cl` gave HCMV antiviral inactive and HCV inh inactive.
`Nc1nnc(-c2ccc(Cl)c([N+](=O)[O-])c2)s1` gave CHX counter inactive, Shiga inhibitor inactive, HCMV antiviral inactive, Pf growth 48h inactive, Pf growth 96h inactive and HCV inh inactive.
`CC(C)c1nc2c(c(=O)c3ccccc3n2C)c(=O)n1CCc1ccccc1` gave CHX counter inactive, Shiga inhibitor inactive, HCMV antiviral inactive, Pf growth 48h inconclusive, Pf growth 96h 4.7µM and HCV inh inactive.
O=C(C1CCN(S(=O)(=O)c2ccc(F)cc2)CC1)N1CC=C(c2ccccc2)CC1 was read as CHX counter inactive, Shiga inhibitor inactive, HCMV antiviral -101, Pf growth 48h 10µM, Pf growth 96h inactive and HCV inh inconclusive.
Screening COc1cc(C(=O)Nc2cccc(OCc3cc(=O)n4cc(C)sc4n3)c2)cc(OC)c1OC returned HCMV antiviral inactive.
O=C(/C=C/[C@H]1O[C@@H](n2cnc3c(NC(=O)c4ccccc4)ncnc32)[C@H](O)[C@@H]1O)NCC1CCCO1 (stereo partly specified) was read as HCMV antiviral inactive.
Screening COc1c(C)cc(C(O)c2ncc(-c3ccc(Cl)cc3)[nH]2)cc1C (stereo unspecified) returned HCMV antiviral inactive.
`O=C(O)CC(c1cccc(Cl)c1)n1cccc1` (stereo unspecified) gave CHX counter inactive, Shiga inhibitor inactive, HCMV antiviral inactive, Pf growth 48h inactive and HCV inh 11.2µM.
Screening COc1ccc(OCc2cc(C(=O)NC3CCOCC3)no2)c2ccccc12 returned CHX counter 22.1, Shiga inhibitor inactive, HCMV antiviral inactive, Pf growth 48h inconclusive, Pf growth 96h inconclusive and HCV inh inconclusive.
Screening COc1cc2c3c(c1)c(N=NC(N)=S)c(O)n3C(C)(C)C=C2C returned CHX counter inactive, Shiga inhibitor inactive, HCMV antiviral inactive, Pf growth 48h 10µM, Pf growth 96h 6.6µM and HCV inh inconclusive.
For CCC1CCCCN1C(=O)CCNS(=O)(=O)c1ccc2c(c1)oc(=O)n2C (stereo unspecified) the results were CHX counter inactive, Shiga inhibitor inactive, HCMV antiviral inactive, Pf growth 48h inconclusive, Pf growth 96h 2.33µM and HCV inh inactive.
Cc1ccc(NC(=O)c2cc(-c3cc(Cl)ccc3O)n[nH]2)cc1C was read as CHX counter inactive, Shiga inhibitor inactive, HCMV antiviral inactive, Pf growth 48h 1.85µM, Pf growth 96h 1.65µM and HCV inh inactive.
Screening C#CCn1c(=NC(=O)c2ccc(S(=O)(=O)N3CCCc4ccccc43)cc2)sc2cc(S(N)(=O)=O)ccc21 returned CHX counter inactive, Shiga inhibitor inactive, HCMV antiviral inactive, Pf growth 48h 9.3µM, Pf growth 96h 2.9µM and HCV inh inconclusive.
`O=C(OCc1nc2ccccc2s1)c1cccs1` gave CHX counter 52, Shiga inhibitor 92, HCMV antiviral -62, Pf growth 48h inactive, Pf growth 96h inactive and HCV inh inactive.
CN(C)N1C(N)=C(C#N)C(c2ccccc2F)C2=C1CC(C)(C)CC2=O (stereo unspecified) was read as CHX counter inactive, Shiga inhibitor inactive, HCMV antiviral inactive, Pf growth 48h inconclusive, Pf growth 96h inactive and HCV inh inactive.
Screening COc1cccc(OCc2cc(C(=O)N(C)CCOc3ccc(C)cc3)no2)c1 returned CHX counter 68.3, Shiga inhibitor 75.4, HCMV antiviral inactive, Pf growth 48h inactive, Pf growth 96h inconclusive and HCV inh 11.2µM.
`O=C(O)c1ccc(N/N=C/C2=Cc3ccccc3OC2)cc1` gave CHX counter 41, Shiga inhibitor 73, HCMV antiviral inactive, Pf growth 48h inactive, Pf growth 96h inactive and HCV inh inactive.
`CCC(=O)Nc1cccc(-c2ccc(N3CCC(C)CC3)nn2)c1` gave CHX counter 45, Shiga inhibitor 64, HCMV antiviral -67, Pf growth 48h inactive, Pf growth 96h inactive and HCV inh inactive.
Screening CCOC(=O)c1c(NC(=O)CNC2CCCCC2)sc(C)c1C returned CHX counter inactive, Shiga inhibitor inactive, HCMV antiviral inactive, Pf growth 48h inactive, Pf growth 96h inactive and HCV inh 10µM.
For CC1(C)Cc2nc3sc(C(=O)O)c(N)c3cc2CS1 the results were CHX counter inactive, Shiga inhibitor inactive, Pf growth 48h inconclusive and Pf growth 96h inactive.
For Cc1ccc(NC(=O)CCc2nnc3ccc(NCc4ccco4)nn23)cc1 the results were CHX counter 35, Shiga inhibitor inactive, HCMV antiviral inactive, Pf growth 48h inconclusive, Pf growth 96h inconclusive and HCV inh inactive.
For CCOC(=O)C1=CCC(c2ccc(C)cc2)N(S(=O)(=O)c2ccc(C)cc2)C1 (stereo unspecified) the results were HCMV antiviral inactive.
Screening CC(=NNC(=S)Nc1cccc(Cl)c1)c1ccccn1 returned HCMV antiviral -97 and HCV inh inconclusive.
`COc1cc2c(cc1OC)C(COc1ccc3c(C)cc(=O)oc3c1)N(C(=O)Cc1ccc(F)cc1)CC2` (stereo unspecified) gave HCMV antiviral inactive.
Screening Cc1ccc(/C(N)=N/OC(=O)c2ccc(Cl)cc2Cl)cc1 returned CHX counter 82, Shiga inhibitor 92, HCMV antiviral inactive, Pf growth 48h inactive, Pf growth 96h inactive and HCV inh inconclusive.
`CC1(C)CC(=O)C2=C(C1)c1c(ccc3ccccc13)NC2c1ccc(C(=O)O)cc1` (stereo unspecified) gave CHX counter inactive, Shiga inhibitor inactive, HCMV antiviral inactive, Pf growth 48h inconclusive, Pf growth 96h inconclusive and HCV inh inactive.
Screening O/N=C1/CC/C(=N\O)c2nn(-c3ccccc3)nc21 returned CHX counter 31, Shiga inhibitor inactive, HCMV antiviral inactive, Pf growth 48h inactive, Pf growth 96h inactive and HCV inh inactive.
For O=C1c2ccccc2C(=O)C1c1ccnc2ccccc12 the results were CHX counter 37.5, Shiga inhibitor 92.7, HCMV antiviral inactive, Pf growth 48h inactive, Pf growth 96h inactive and HCV inh inactive.
`O=[N+]([O-])c1nn(-c2cccc(Cl)c2)n(O)c1=NCc1cccnc1` gave CHX counter 22.6, Shiga inhibitor inactive, HCMV antiviral inactive, Pf growth 48h inactive, Pf growth 96h inactive and HCV inh inconclusive.
